Screen size: about 1,100 compounds; about 350 (32%) were called active. No rule for the calls is given here. A selection follows. Where a call stands in place of a potency, no number is given. Potency and affinity values are given separately.
Experiment: CEM21 lymphoblast cell cytotoxicity, dose response, cytotoxicity control for viral fusion inhibitor project, CellTiter-Glo luminescence, cherry-picked (AID 652042)
Details: CEM21 cells viability, CellTiter-Glo ATP luminescence, 24 h; series mostly up to 35 µM

Row | Compound | activity change, negative = cytotoxicity
1 | Cc1ccc(S(=O)(=O)N2CCCCC2)cc1C(=O)NCCC1=CCCCC1 | inactive
2 | Cc1ccc(C(=O)NCc2ccccn2)cc1S(=O)(=O)N1CCCCC1 | inactive
3 | O=S(=O)(NCC[C@H]1CC[C@H](NS(=O)(=O)c2ccccc2Cl)[C@H](CO)O1)c1ccc(Cl)cc1 | inactive
4 | O=S(=O)(NCC[C@@H]1CC[C@@H](NS(=O)(=O)c2ccccc2Cl)[C@H](CO)O1)c1ccc(Cl)cc1 | inactive
5 | COc1cc(-c2nc3oc4ccccc4c(=O)c3c(=O)n2Cc2ccco2)cc(OC)c1OC | inactive
6 | CCOC(=O)c1c(CSc2cccs2)n(C)c2cc(Br)c(O)c(CN(C)C)c12 | inactive
7 | CCOC(=O)c1c(CSc2ccsc2)n(C)c2cc(Br)c(O)c(CN(C)C)c12 | inactive
8 | CCN(CC)S(=O)(=O)c1ccc(NC2c3ccccc3C(=O)N2Cc2ccc3c(c2)OCO3)cc1 (configuration not stated) | inactive
9 | O=S(=O)(NCCc1csc(-c2cccnc2)n1)c1ccc(Cl)s1 | inactive
10 | COc1cccc(/C=N/NC(=O)CC2C(=O)NN=C2C)c1O (configuration not stated) | inactive
11 | CC(C)(C)OC(=O)N1CCc2onc(-c3ccc(Br)cc3)c2C1=O | inactive
12 | C=CC[n+]1c(-c2ccc(C)cc2)csc1NNC(=O)Nc1ccccc1 | 1.1% [at 8 µM] (inactive)
13 | COc1ccc(C(C)=O)cc1CC1(C)C(=O)Nc2ccc(-c3ccccc3OC)cc21 (configuration not stated) | inactive
14 | COc1cc(OCC(=O)NC(C)C)cc2c1C(=O)O[C@@H](C)CCCC(=O)CCCCC2 | inactive
15 | CSc1ccc(CN(C)C(=O)c2cccc(S(=O)(=O)N3CCN(Cc4ccccc4)CC3)c2)cc1 | inactive
16 | CSc1cccc(N2CC(C(=O)Nc3cccc(S(=O)(=O)N4CCCC4)c3)CC2=O)c1 (configuration not stated) | inactive
17 | COc1cc(NC2c3ccccc3C(=O)N2Cc2ccc3c(c2)OCO3)cc(OC)c1OC (configuration not stated) | inactive
18 | O=C(NC12CC3CC(CC(C3)C1)C2)OCCNC1CCCCC1 | inactive
19 | O=C1CCCC2=C1C(c1cccs1)Nc1ccccc1N2 (configuration not stated) | inactive
20 | CC[C@]1(C(=O)OC)[C@H]2C(=O)N(Cc3ccccc3)C(=O)[C@H]2[C@H]2CN=C(SCc3ccc(C#N)cc3)N21 | inactive
21 | CCOc1ccc(NS(=O)(=O)c2ccc(C(=O)N(C)CCc3ccc(OC)c(OC)c3)cc2)cc1 | inactive
22 | CC(C)C[C@@H](CN(C)N=O)N(C[C@H](Cc1ccccc1)N(CCc1ccccc1)N=O)N=O | inactive
23 | CCc1nc2ccc(C(=O)N3CCN(C(=O)c4ccco4)CC3)cn2c1N(C)Cc1ccc(OC)cc1 | inactive

Row | Compound | activity change, negative = cytotoxicity
24 | C[C@@]12C(=O)N(Cc3ccccc3)CC(=O)N1[C@H]1c3ccccc3OC[C@@H]1[C@@H]2c1ccccc1 | inactive
25 | O=S1(=O)c2c(cccc2N2CCCCC2)O[C@H](COCc2ccccc2)CN1C1CC1 | inactive
26 | COc1ccc(CCNC(=O)C2CCCN(Cc3nc(-c4cccc(Cl)c4)oc3C)C2)cc1OC (configuration not stated) | inactive
27 | Cc1oc(-c2ccc(Cl)cc2)nc1CN1CCCC(C(=O)NCc2cccnc2)C1 (configuration not stated) | inactive
28 | Nc1cc(-c2ccccc2)nn1S(=O)(=O)c1ccc(F)cc1 | inactive
29 | c1cnc2ccc(C(c3nnnn3C3CCCCC3)N3CCCCC3)cc2c1 (configuration not stated) | inactive
30 | c1ccc(CNc2ncnc3ccccc23)cc1 | inactive
31 | C=CCNc1ncnc2ccc(Br)cc12 | inactive
32 | CCN(C[C@H]1N[C@@](C)(C(=O)OC)[C@H]2C(=O)N(Cc3ccccc3)C(=O)[C@@H]12)S(=O)(=O)c1ccc(C(C)(C)C)cc1 | inactive
33 | CC1(Cc2ccc(Cl)cc2)C(=O)Nc2ccc(-c3cccnc3)cc21 (configuration not stated) | inactive
34 | O=C(CNc1ccc(F)cc1)c1ccccc1 | inactive
35 | COc1cccc(Cl)c1NC(=O)N1CCc2c([nH]c3ccccc23)C1C(F)(F)F (configuration not stated) | inactive
36 | O=C(CCCCn1c(=O)[nH]c2ccccc2c1=O)N1CCN(c2cccc(C(F)(F)F)c2)CC1 | inactive
37 | COc1ccc(N2CCN(C(=O)C3CCC(Cn4c(=S)[nH]c5ccccc5c4=O)CC3)CC2)cc1 (configuration not stated) | inactive
38 | CC(C)CCSc1nc(N)c(C#N)cc1C#N | inactive
39 | COc1ccc(CNc2ncnc3ccccc23)cc1 | inactive
40 | COC(=O)C1(C(=O)OC)C[C@H](c2ccc(OC)cc2)N(Cc2ccccc2OC)[C@@H]1c1cccs1 | inactive
41 | CC(C)(C)c1ccc(C(=O)Nc2ccc(CC(=O)O)cc2)o1 | inactive
42 | Cc1nn(C)c(C)c1CN(C)S(=O)(=O)c1ccc2ccccc2c1 | inactive
43 | CS(=O)(=O)N(Cc1ccc(Cl)cc1)c1ccc(C(=O)NCCC2=CCCCC2)cc1 | inactive
44 | Cc1ccc2c(c1)c1c3n2CCN(CC(N)=O)C3CCC1 (configuration not stated) | inactive
45 | CO[C@H]1CN(C)C(=O)c2cc(NS(=O)(=O)c3ccc(Cl)cc3)ccc2OC[C@@H](C)N(C)C[C@@H]1C | inactive
46 | Cc1cc2ncn(S(=O)(=O)N3CCCCC3)c2cc1C | inactive

Row | Compound | activity change, negative = cytotoxicity
47 | CC(C)(C)c1ccc(C(=O)N2CCCCCC2=O)cc1 | inactive
48 | CC(=O)Nc1sc2c(c1C(c1ccc(F)cc1)N1CCOCC1)CCCC2 (configuration not stated) | inactive
49 | CN(C[C@@H](CC1CCCCC1)N(C[C@H](Cc1ccccc1)N(CCc1ccccc1)N=O)N=O)N=O | inactive
50 | CC[C@]1(C(=O)OC)[C@H]2C(=O)N(Cc3ccccc3)C(=O)[C@H]2[C@H]2CN=C(SCC3CC3)N21 | inactive
51 | CO[C@@H]1CN(C)C(=O)c2ccc(NC(C)=O)cc2OC[C@@H](C)N(Cc2cncnc2)C[C@@H]1C | inactive
52 | COc1ccc(-c2cn3c(C)c(C(=O)Nc4cccc(NC(C)=O)c4)sc3n2)cc1 | inactive
53 | O=C(N/N=C/c1ccc(-n2ccnc2)cc1)c1cccs1 | inactive
54 | Cc1ccc(-n2nnnc2-c2cnn(-c3ccc(F)cc3)c2C(F)(F)F)cc1 | inactive
55 | CCc1ccc([C@H]2[C@@H]3C(=O)C[C@@H]4C(=O)N(C5CCCCC5)C(=O)[C@@H]4[C@@H]3CN2S(=O)(=O)c2ccc(C)cc2)cc1 | inactive
56 | COc1ccc(OC2C(=O)N(Cc3ccc4c(c3)OCO4)C2c2cccs2)cc1 (configuration not stated) | inactive
57 | COC(=O)[C@H](Cc1ccccc1)NC(=O)Cn1cnc(C(=O)Nc2ccc(C)c(C)c2)n1 | inactive
58 | O=S(=O)(c1ccccc1Cl)N1CCCC1c1nc(-c2ccc(Cl)cc2)no1 (configuration not stated) | inactive
59 | CCNC(=O)C[C@@H]1CC[C@@H]2[C@H](COC[C@@H](O)CN2C(=O)c2ccccn2)O1 | inactive
60 | COC(=O)C1(C(=O)OC)C[C@H](c2ccccc2)N(Cc2ccccc2OC)[C@@H]1c1ccccc1 | inactive
61 | COc1ccc(CCNc2oc(-c3cccc4ccccc34)nc2P(=O)(OC)OC)cc1OC | inactive
62 | COc1ccc(S(=O)(=O)Nc2ccc3c(c2)CC(=O)N([C@H](C)CO)C[C@H](C)[C@H](CN(C)S(=O)(=O)c2cccs2)O3)cc1 | inactive
63 | CC(C)CNS(=O)(=O)c1ccc(CCC(=O)N2CCN(Cc3ccc4c(c3)OCO4)CC2)cc1 | inactive
64 | CN1C(=O)C2(c3ccccc31)N(C)CC(c1ccccc1)C21SC(=S)N(Cc2ccco2)C1=O (configuration not stated) | inactive
65 | C[C@@]12C(=O)N(Cc3ccco3)CC(=O)N1[C@H]1c3ccccc3OC[C@@H]1[C@@H]2c1ccccc1 | inactive
66 | O=C(NCCCN1CCc2ccccc2C1)Nc1ccc(Cl)cc1 | inactive
67 | CCCCn1c(N)c(N(CC(C)C)C(=O)c2ccc(S(=O)(=O)N(CC)c3ccccc3)cc2)c(=O)[nH]c1=O | inactive
68 | NC(=O)c1sc2nccc(Nc3ccccc3)c2c1N | inactive
69 | CCc1nc2ccc(C(=O)NCCN3CCNC3=O)cn2c1N(CC)Cc1cccc(Br)c1 | inactive

Row | Compound | activity change, negative = cytotoxicity
70 | Cc1ccccc1OCC(=O)Nc1cccc(C(=O)O)c1 | inactive
71 | O=C(Nc1ccc(F)cc1)C1CCCN1S(=O)(=O)c1ccc(Br)cc1 (configuration not stated) | inactive
72 | CC(=O)c1c(C)[nH]c(C(=O)OCC(=O)Nc2c(C)cccc2C)c1C | inactive
73 | Cc1ccc(-c2nnc(N3CCN(C(=O)COc4ccccc4)CC3)c3ccccc23)cc1 | inactive
74 | O=C(Cc1ccc(S(=O)(=O)N2CCOCC2)s1)N1CCN(S(=O)(=O)c2ccc(Cl)cc2)CC1 | inactive
75 | Cc1cc(Cl)ccc1OCC(=O)NNC(=O)C1CSC2(C)CCC(=O)N12 (configuration not stated) | inactive
76 | CC(NC(=O)c1cc(S(=O)(=O)N(C)C)ccc1N1CCCC1)C1CC2CCC1C2 (configuration not stated) | inactive
77 | O=C(CCc1ccc(S(=O)(=O)N2CCOCC2)cc1)Nc1nc(COc2ccccc2)cs1 | inactive
78 | COCCCn1c(-c2ccc(S(=O)(=O)N3CCOCC3)cc2)csc1=Nc1ccccc1 | inactive
79 | O=C(CN1C(=O)c2ccccc2S1(=O)=O)N1CCc2ccccc21 | inactive
80 | Clc1ccc(-c2noc(CSc3nnc(-c4ccncc4)n3-c3ccccc3)n2)cc1 | inactive
81 | Cc1cccc(C)c1NC(=O)N1CCN(c2nc3ccccc3s2)CC1 | inactive
82 | COc1ccc(-c2nnn(CC(=O)N(Cc3cccs3)C(C)C(=O)NC3CCCC3)n2)cc1OC (configuration not stated) | inactive
83 | O=C(NC1CCCCC1)C(c1cccs1)N(Cc1cccs1)C(=O)c1ccco1 (configuration not stated) | inactive
84 | c1ccc2c(c1)OCC(CNc1ncnc3nc[nH]c13)O2 (configuration not stated) | inactive
85 | C[C@H](CO)N1C[C@H](C)[C@@H](CN(C)C(=O)[C@H](Cc2ccccc2)N(C)C)OCc2ccccc2-c2c(n(C)c3ccccc23)C1=O | inactive
86 | C[C@H]1CN([C@@H](C)CO)C(=O)c2ccccc2-c2ccccc2CO[C@@H]1CN(C)C(=O)Nc1cccc(C(F)(F)F)c1 | inactive
87 | C[C@H]1CN([C@@H](C)CO)C(=O)c2c(c3ccccc3n2C)-c2ccccc2CO[C@H]1CN(C)C(=O)Nc1cccc(F)c1 | inactive
88 | COc1ccc(CNC(=O)N(C)C[C@H]2OCc3ccccc3-c3ccccc3C(=O)N([C@H](C)CO)C[C@@H]2C)cc1 | inactive
89 | CO[C@H](C(=O)N(C)C[C@@H]1OCc2ccccc2-c2c(n(C)c3ccccc23)C(=O)N([C@H](C)CO)C[C@@H]1C)c1ccccc1 | inactive
90 | C[C@H]1CN([C@@H](C)CO)C(=O)c2c(c3ccccc3n2C)-c2ccccc2CO[C@H]1CN(C)C(=O)Cc1ccccc1 | inactive
91 | C[C@H](C(=O)N(C)C[C@@H]1OCc2ccccc2-c2ccccc2C(=O)N([C@@H](C)CO)C[C@@H]1C)c1ccccc1 | inactive
92 | C[C@H](C(=O)N(C)C[C@@H]1OCc2ccccc2-c2ccccc2C(=O)N([C@@H](C)CO)C[C@H]1C)c1ccccc1 | inactive
